Experimental data published in PubChem BioAssay AID1159580 (chemical genetic matrix, 2015).
The campaign covered roughly 5,500 compounds. About 2,000 (36%) were called active. Another 18% or so got no clear call; they are omitted. Rule as the data show it: active = normalized growth mostly below about 0.91 (no sharp cut-off); inconclusive = no clear call, values can overlap the other calls; inactive = mostly above about 0.92. Some of the results follow.

Experiment: chemical genetic growth profiling, strain panel (AID 1159580);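 also: tested at 20 µM; growth read once vehicle control cultures reached saturation at 30 °C; 1 = growth at the plate median or of vehicle wells; lower values mean less growth of the strain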
Conditions: S. cerevisiae deletion strains, growth OD
[1] = locus YAR019C, strain CDC15, hits give low values
[2] = locus YBL105C, strain PKC1, hits give low values
[3] = locus YBR135W, strain CKS1, hits give low values
[4] = locus YBR136W, strain MEC1, hits give low values
[5] = locus YBR160W, strain CDC28, hits give low values
[6] = locus YDL017W, strain CDC7, hits give low values
[7] = locus YDL028C, strain MPS1, hits give low values
[8] = locus YDL101C, strain DUN1, hits give low values
[9] = locus YDL108W, strain KIN28, hits give low values
[10] = locus YDL132W, strain cdc53, hits give low values
[11] = locus YDL214C, strain PRR2, hits give low values
[12] = locus YDR052C, strain DBF4, hits give low values
[13] = locus YDR054C, strain cdc34, hits give low values
[14] = locus YDR226W, strain ADK1, hits give low values
[15] = locus YDR477W, strain SNF1, hits give low values
[16] = locus YER123W, strain YCK3, hits give low values
[17] = locus YER133W, strain GLC7, hits give low values
[18] = locus YFL009W, strain cdc4, hits give low values
[19] = locus YFL029C, strain CAK1, hits give low values
[20] = locus YFR003C, strain YPI1, hits give low values
[21] = locus YFR019W, strain FAB1, hits give low values
[22] = locus YFR028C, strain CDC14, hits give low values
[23] = locus YGR040W, strain KSS1, hits give low values
[24] = locus YGR052W, strain FMP48, hits give low values
[25] = locus YGR092W, strain DBF2, hits give low values
[26] = locus YHR030C, strain SLT2, hits give low values
[27] = locus YHR079C, strain IRE1, hits give low values
[28] = locus YHR082C, strain KSP1, hits give low values
[29] = locus YHR205W, strain SCH9, hits give low values
[30] = locus YIL147C, strain SLN1, hits give low values
[31] = locus YJL095W, strain BCK1, hits give low values
[32] = locus YJL128C, strain PBS2, hits give low values
[33] = locus YJL157C, strain FAR1, hits give low values
[34] = locus YJR016C, strain ILV3, hits give low values
[35] = locus YJR066W, strain TOR1 (second series), hits give low values
[36] = locus YJR066W, strain TOR1, hits give low values
[37] = locus YKL048C, strain ELM1, hits give low values
[38] = locus YKL067W, strain YNK1, hits give low values
[39] = locus YKL101W, strain HSL1, hits give low values
[40] = locus YKL193C, strain SDS22, hits give low values
[41] = locus YKL203C, strain TOR2, hits give low values
[42] = locus YLR113W, strain HOG1, hits give low values
[43] = locus YLR133W, strain CKI1, hits give low values
[44] = locus YLR403W, strain SFP1, hits give low values
[45] = locus YML070W, strain DAK1, hits give low values
[46] = locus YMR001C, strain CDC5, hits give low values
[47] = locus YMR205C, strain PFK2 (second series), hits give low values
[48] = locus YMR277W, strain FCP1, hits give low values
[49] = locus YNL006W, strain LST8, hits give low values
[50] = locus YNL020C, strain ARK1, hits give low values
[51] = locus YNL161W, strain CBK1, hits give low values
[52] = locus YNL183C, strain NPR1, hits give low values
[53] = locus YNL207W, strain RIO2, hits give low values
[54] = locus YNL222W, strain SSU72, hits give low values
[55] = locus YNL307C, strain MCK1 (second series), hits give low values
[56] = locus YOL078W, strain AVO1, hits give low values
[57] = locus YOL136C, strain PFK27, hits give low values
[58] = locus YOR061W, strain CKA2, hits give low values
[59] = locus YOR119C, strain RIO1, hits give low values
[60] = locus YOR231W, strain MKK1, hits give low values
[61] = locus YOR329C, strain SCD5, hits give low values
[62] = locus YPL031C, strain PHO85, hits give low values
[63] = locus YPL153C, strain RAD53, hits give low values
[64] = locus YPL204W, strain HRR25, hits give low values
[65] = locus YPL209C, strain IPL1, hits give low values
[66] = locus YPL256C, strain CLN2, hits give low values
[67] = locus YPR025C, strain CCL1, hits give low values
[68] = locus YPR106W, strain ISR1, hits give low values
[69] = locus YPR111W, strain DBF20, hits give low values
[70] = strain NNK1, hits give low values
[71] = strain TSCII, hits give low values

Measured: normalized growth

Nc1ccccc1C(=O)N/N=C\c1cc(Cl)cc(Cl)c1O
inactive: [1] 0.968 | [2] 0.958 | [3] 0.97 | [4] 0.962 | [5] 0.968 | [6] 0.963 | [7] 0.964 | [8] 0.97 | [9] 0.965 | [10] 0.954 | [11] 0.758 | [12] 0.959 | [13] 0.955 | [14] 0.957 | [15] 0.694 | [17] 0.76 | [18] 0.949 | [19] 0.966 | [20] 0.962 | [21] 0.838 | [22] 0.948 | [23] 0.777 | [28] 0.682 | [30] 0.963 | [32] 0.972 | [34] 0.976 | [36] 0.546 | [40] 0.967 | [44] 0.669 | [46] 0.956 | [48] 0.958 | [49] 0.967 | [51] 0.967 | [53] 0.948 | [54] 0.967 | [56] 0.969 | [61] 0.97 | [62] 0.688 | [65] 0.969 | [67] 0.967 | [68] 0.96 | [69] 0.946 | [70] 0.939 | [71] 0.962
active: [16] 0.435 | [24] 0.325 | [25] 0.13 | [26] 0.657 | [27] 0.485 | [29] 0.564 | [31] 0.425 | [33] 0.685 | [35] 0.404 | [37] 0.579 | [38] 0.649 | [39] 0.301 | [41] 0.65 | [42] 0.434 | [43] 0.586 | [45] 0.494 | [47] 0.527 | [50] 0.516 | [52] 0.43 | [55] 0.27 | [57] 0.588 | [58] 0.491 | [59] 0.696 | [60] 0.393 | [63] 0.583 | [64] 0.655 | [66] 0.456

CC(C)(C)c1ccc(C(=O)N/N=C\c2cc(Cl)cc(Cl)c2O)cc1
inactive: locus YDR150W, strain NUM1, hits give low values 1.19 | locus YJR075W, strain HOC1, hits give low values 0.996 | locus YLR058C, strain SHM2 (second series), hits give low values 0.97 | locus YMR263W, strain SAP30, hits give low values 0.893 | locus YNL322C, strain KRE1, hits give low values 0.998 | locus YPL055C, strain LGE1, hits give low values 0.858 | locus YPR135W, strain CTF4, hits give low values 0.69
active: locus YAL013W, strain DEP1, hits give low values 0.909 | locus YBR229C, strain ROT2, hits give low values 0.832 | locus YCL061C, strain MRC1, hits give low values 0.818 | [8] 0.852 | locus YEL061C, strain CIN8, hits give low values 0.624 | locus YGR078C, strain PAC10, hits give low values 0.847 | [26] 0.452 | locus YHR087W, strain rtc3, hits give low values 0.872 | locus YJR043C, strain POL32, hits give low values 0.876 | locus YKL190W, strain CNB1, hits give low values 0.316 | locus YLR039C, strain RIC1, hits give low values 0.165 | locus YLR085C, strain ARP6, hits give low values 0.285 | locus YLR262C, strain YPT6, hits give low values 0.182 | locus YML094W, strain GIM5, hits give low values 0.645 | locus YMR219W, strain ESC1, hits give low values 0.83 | locus YNL128W, strain TEP1, hits give low values 0.377 | locus YNL153C, strain GIM3, hits give low values 0.826 | locus YNL298W, strain CLA4 (second series), hits give low values 0.642 | locus YNR030W, strain Alg12, hits give low values 0.617 | locus YPL241C, strain CIN2, hits give low values 0.428

O=C(N/N=C\c1cc(Cl)cc(Cl)c1O)c1ccccc1Oc1ccccc1
active: [42] 0.722 | [66] 0.818
inactive: [1] 0.965 | [2] 0.967 | [3] 0.981 | [4] 0.964 | [5] 0.974 | [6] 0.975 | [7] 0.963 | [8] 0.981 | [9] 0.958 | [10] 0.955 | [11] 0.933 | [12] 0.97 | [13] 0.96 | [14] 0.966 | [15] 0.945 | [16] 0.882 | [17] 0.949 | [18] 0.958 | [19] 0.953 | [20] 0.961 | [21] 0.946 | [22] 0.962 | [23] 0.934 | [24] 0.929 | [25] 0.885 | [26] 0.855 | [27] 0.917 | [28] 0.916 | [29] 0.844 | [30] 0.967 | [31] 0.871 | [32] 0.921 | [33] 0.939 | [34] 0.974 | [35] 0.939 | [36] 0.933 | [37] 0.895 | [38] 0.901 | [39] 0.89 | [40] 0.965 | [41] 0.969 | [43] 0.926 | [44] 0.925 | [45] 0.891 | [46] 0.961 | [47] 0.913 | [48] 0.971 | [49] 0.982 | [50] 0.906 | [51] 0.971 | [52] 0.88 | [53] 0.945 | [54] 0.971 | [55] 0.906 | [56] 0.975 | [57] 0.913 | [58] 0.905 | [59] 0.922 | [60] 0.91 | [61] 0.976 | [62] 0.938 | [63] 0.924 | [64] 0.919 | [65] 0.982 | [67] 0.966 | [68] 0.968 | [69] 0.952 | [70] 0.959 | [71] 0.967
